# Test results: PubChem BioAssay AID449762 (Southern Research Specialized Biocontainment Screening …, 2010)
# About 1,900 (0.58%) of roughly 330,000 compounds were called active. Inconclusive results (about 4%) are left out. No stated cut-off is given here; in the data, inconclusive means inhibition above about 70% without an active follow-up result; inactive means below that. These entries were drawn from the full list. Results with a measured potency or affinity are listed apart.
# Assay: M. tuberculosis growth inhibition, HTS (AID 449762);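 further: bacterial growth assessed after seven days of incubation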
# Settings: M. tuberculosis H37Rv growth inhibition, 7H9 media; at 25 µM; stronger effect = higher value
row,SMILES,inhibition
1,COCCCNC(=O)/C(C#N)=C/c1c(N2CCN(c3ccccc3)CC2)nc2c(C)cccn2c1=O,4.49% (inactive)
2,COCCNC(=O)/C(C#N)=C/c1c(N2CCN(c3cccc(Cl)c3)CC2)nc2c(C)cccn2c1=O,8.89% (inactive)
3,CCOc1ccc(NC(=O)/C(=C\c2ccc(OC(C)=O)c(OC)c2)NC(C)=O)cc1,4.59% (inactive)
4,Cc1ccc(-c2nc(CS(=O)CC(=O)NCCN3CCCCC3C)c(C)o2)cc1 (stereo not given),-3.03% (inactive)
5,CN(C)/N=C/C=C1\CC/C(=C\c2ccc(Br)cc2)C1=O,3.13% (inactive)
6,CC(C)c1ccc(/C=C2\CC/C(=C\C=N\N(C)C)C2=O)cc1,-3.15% (inactive)
7,Cc1cc(-n2nc(C)cc2C)nc(N)n1,-2.23% (inactive)
8,CCOC(=O)c1c(-c2ccc(F)cc2)csc1NC(=O)CN1C(=O)NC2(CCCCC2C)C1=O (stereo not given),4.04% (inactive)
9,COc1ccc(/C=C/c2c(-c3ccc(OC)cc3)oc3cccnc23)cc1,-6.31% (inactive)
10,COc1ccc(/C=C/c2c(-c3ccc(OC)cc3)oc3ccccc23)cc1,-5.2% (inactive)
11,COc1ccc(C2C3=C(CC(C)(C)CC3=O)Nc3c2c(=O)n(C)c(=O)n3C)cc1OC (stereo not given),-2.26% (inactive)
12,O=C(Cc1ccc([N+](=O)[O-])cc1)NCc1ccccc1Cl,0.6% (inactive)
13,CCOC(=O)Cc1csc(NC(=O)CSc2nnc(-c3ccncc3)n2Cc2ccco2)n1,2.42% (inactive)
14,CC(C)c1onc(C(=O)N2CCN(c3ccccc3)CC2)c1[N+](=O)[O-],-4.37% (inactive)
15,Cc1ccc(N(CCC#N)C(=O)COC(=O)c2cc(C)oc2C)cc1,-1.99% (inactive)
16,Cc1ccc(SCC(=O)OCC(=O)N(CCC#N)c2ccccc2)cc1C,27.2% (inactive)
17,CC1(c2ccc3ccccc3c2)NC(=O)N(CC(=O)N2CCN(Cc3ccccc3)CC2)C1=O (stereo not given),-2.77% (inactive)
18,Cc1cc(NC(=O)c2cccnc2)ccc1NC(=O)c1cc2ccccc2o1,5.9% (inactive)
19,Cc1[nH]n(-c2ccccc2)c(=O)c1-c1ccccc1,2.82% (inactive)
20,Cc1cc(-c2c(C)[nH]n(-c3ccccc3)c2=O)n(-c2ccccc2)n1,-6.21% (inactive)
21,O=C(Cc1ccc(Cl)cc1)N/N=C/c1cccc(O)c1,9.69% (inactive)
22,COc1cc(/C=C2\SC(=Nc3ccc(O)cc3)NC2=O)cc(OC)c1O,2.36% (inactive)
23,CCc1ccc(N=C2NC(=O)/C(=C/c3cc(OC)c(OC)c(OC)c3)S2)cc1,6.19% (inactive)
24,COc1cccc(NC(=O)Nc2cc(C(=O)O)ccc2C)c1,16.4% (inactive)

row,SMILES,inhibition
1,O=C(CC1(O)C(=O)N(Cc2ccccc2Cl)c2ccccc21)c1ccco1 (stereo not given),7.75% (inactive)
2,CCc1cccc2c(C(=O)C(NCCOC)c3ccccc3)c[nH]c12 (stereo not given),-0.65% (inactive)
3,Cc1ccc(C(=O)Nc2cc([N+](=O)[O-])ccc2C)cc1,10.4% (inactive)
4,CC(C)C(=O)Nc1cccc(-c2nc3ccccc3o2)c1,-4.29% (inactive)
5,CC(=O)Nc1cccc(-c2nc3ccccc3c(=O)o2)c1,8.2% (inactive)
6,CC(C)N(C(C)C)S(=O)(=O)c1ccc(NN)nc1,10% (inactive)
7,CCn1c(N2CCN(Cc3ccc([N+](=O)[O-])cc3)CC2)nc2ccccc21,2.71% (inactive)
8,CCCn1c(N2CCN(C(=O)Nc3ccc(Cl)cc3)CC2)nc2ccccc21,-1.4% (inactive)
9,CC1CC1C(=O)OCC(=O)NC(=O)c1ccc(C(C)(C)C)cc1 (stereo not given),4.17% (inactive)
10,CC1C(C#N)=C(SCC(N)=O)NC2=C1C(=O)CC(C)(C)C2 (stereo not given),0.02% (inactive)
11,CC(=O)NNC(=O)CCn1nnc(-c2ccc(Cl)cc2)n1,0.1% (inactive)
12,COC(=O)c1nnn(CC(=O)NC(=O)Nc2cccc(C)c2C)c1C(=O)OC,-2.49% (inactive)
13,CCc1ccc(C(N)=S)cc1,40.3% (inactive)
14,CCc1cc(C(N)=S)ccn1,40.1% (inactive)
15,CCOC(=O)c1[nH]c2ccc(F)cc2c1NC(=O)CCN1CCOCC1,7.04% (inactive)
16,CCOc1ccccc1-c1nc(SCC(=O)O)n[nH]1,2.12% (inactive)
17,CCC(=O)c1c[nH]c(C(=O)NCc2cccc(C(F)(F)F)c2)c1,3.92% (inactive)
18,CCN1CC=C(c2c[nH]c3ccccc23)CC1,4.32% (inactive)
19,C1=C(c2c[nH]c3ccccc23)CCN(Cc2ccccc2)C1,8.31% (inactive)
20,Cc1ccc(S(=O)(=O)Nc2ccc(N=Nc3ccc(O)cc3)cc2)cc1,7.49% (inactive)
21,Cc1cc(=O)oc2cc(NC(=O)C(C)Oc3cccc(Cl)c3)ccc12 (stereo not given),4% (inactive)
22,CCOC(=O)c1c(C)[nH]c(C(=O)COC(=O)c2ccc(O)cc2)c1C,-6.58% (inactive)
23,OC(CN1CCCCC1)Cn1c2ccccc2c2ccccc21 (stereo not given),8.7% (inactive)
24,O=c1c2ccccc2n(CC(O)CN2CCCCC2)c2ccccc12 (stereo not given),-4.66% (inactive)

row,SMILES,inhibition
1,CC(C)(C)OC(=O)N[C@@H](Cc1ccccc1)C(=O)N1CCC(C(=O)NCC(=O)O)CC1,-2.02% (inactive)
2,Cc1cccc(N2CCN(C(=O)CCCn3c(=O)[nH]c4ccsc4c3=O)CC2C)c1 (stereo not given),6.71% (inactive)
3,CCc1ccc2c(c1)[C@]1(C(=O)N2)[C@@H]2C(=O)N(Cc3ccccc3)C(=O)[C@@H]2[C@@H]2CCCN21,-2.59% (inactive)
4,CCn1nc(C)cc1C(=O)N1CCCC(C(=O)c2ccc3ccccc3c2)C1 (stereo not given),0.73% (inactive)
5,Cc1ccc(C(=O)N/N=c2\sc3ccccc3n2C)cc1,10.5% (inactive)
6,COc1cccc(C(=O)N/N=c2\sc3ccccc3n2C)c1,29.6% (inactive)
7,Cc1ccc(S(=O)(=O)N2CCOCC2)cc1C(=O)NC(=S)N1CC(C)OC(C)C1 (stereo not given),-0.86% (inactive)
8,O=C(N/N=C\c1ccc(Cl)s1)c1cccs1,63.3% (inactive)
9,Cc1ccc(/C=N/NC(=O)c2cccs2)s1,43% (inactive)
10,CC1(C)CC(=O)C=C(c2cccc(Br)c2)C1,-4.12% (inactive)
11,COc1cc(-c2nnc(SCC(=O)Nc3ccc(C(=O)O)cc3)o2)cc(OC)c1OC,-0.72% (inactive)
12,COc1cc(NC(=O)C2CCN(S(=O)(=O)c3ccc(N4CCCC4=O)cc3)CC2)cc(OC)c1,8.33% (inactive)
13,C=CCNC(=O)N1CCC(c2nc3ccccc3s2)CC1,-8.35% (inactive)
14,S=C(NCCN1CCOCC1)N/N=C/c1ccccc1,-4.03% (inactive)
15,Oc1cccc(/C=N/NC(=S)NCCN2CCOCC2)c1O,-1.62% (inactive)
16,CCCn1c(SCC(=O)Nc2ccc(S(=O)(=O)N(C)C)cc2)n[nH]c1=O,-9.52% (inactive)
17,CCn1c(SCC(=O)Nc2ccc3c(c2)OCO3)nnc1C(C)C,-4.67% (inactive)
18,COc1ccc(C2CC(c3ccccc3)=NN2C(=O)COC(=O)c2ccc(S(C)(=O)=O)cc2)cc1 (stereo not given),1.53% (inactive)
19,COc1ccc(C2=NN(C(=O)COC(=O)c3ccc(NC(=O)CC#N)cc3)C(c3ccco3)C2)cc1 (stereo not given),-7.88% (inactive)
20,Cc1cccc(-n2c(-c3csc4ccccc34)n[nH]c2=S)c1,2.9% (inactive)
21,Cc1nonc1NC(=O)CSc1ccccn1,2.01% (inactive)
22,CC(=O)Nc1nonc1NC(=O)CSc1ccccn1,-2.12% (inactive)
23,CN1C(=O)c2ccccc2N(C)C1c1cccc(O)c1 (stereo not given),0.25% (inactive)
24,O=C(CN1C(=O)c2cccc3cccc1c23)NCc1ccccn1,-1.94% (inactive)

row,SMILES,inhibition
1,COc1ccc(S(=O)(=O)Nc2cccc(S(=O)(=O)N3CCCC3)c2)cc1OC,-4.75% (inactive)
2,CCOC(=O)CCCNC(=O)COC(=O)c1cc(C)cc(C)c1,-0.59% (inactive)
3,CCOC(=O)CCCNC(=O)COC(=O)c1ccc(O)cc1,-6.12% (inactive)
4,COc1cc(NS(=O)(=O)c2c(C)[nH]c(C)c2C(=O)N2CCCCC2)cc(OC)c1OC,7.96% (inactive)
5,O=C(NC(=Nc1nc2ccccc2o1)NC(=O)c1ccccc1)c1ccccc1,3.54% (inactive)
6,COc1ccccc1C(=O)N/C(N)=N/c1nc2ccccc2o1,0.95% (inactive)
7,CCC(=O)N(Cc1ccco1)Cc1cc2cc3c(cc2[nH]c1=O)OCO3,3.54% (inactive)
8,S=C(NCCc1ccccc1)N1CCN(C23CC4CC(CC(C4)C2)C3)CC1,7.41% (inactive)
9,CCN1CCN(C2CCCCC2NS(=O)(=O)c2ccccc2)CC1 (stereo not given),-5.99% (inactive)
10,COc1ccc2oc(C(=O)Nc3nc4ccccc4[nH]3)c(C)c2c1,25.6% (inactive)
11,Cc1c(C(=O)Nc2nc3ccccc3[nH]2)oc2ccc(Br)cc12,64.1% (inactive)
12,Cc1ccc(C(=O)Cn2c(-c3ccccc3)noc2=O)cc1,2.22% (inactive)
13,CCC(C)(C)NC(=O)Cn1c(-c2ccc(C)cc2)noc1=O,-4.07% (inactive)
14,Cn1ccc(-c2ccccc2)c(C#N)c1=O,-0.87% (inactive)
15,Cc1ccc2nc(SCC(=O)NCC3CCCO3)c(C#N)cc2c1 (stereo not given),9.97% (inactive)
16,Clc1ccccc1OCCCCn1ccnc1,-6.48% (inactive)
17,Cc1ccccc1OCCCCCn1ccnc1,-16.2% (inactive)
18,COc1ccccc1NC(=O)C(C)OC(=O)/C(=C/c1ccccc1)NC(C)=O (stereo not given),5.35% (inactive)
19,O=C(Nc1ccc2c(c1)OCO2)c1ccc(Br)s1,65% (inactive)
20,O=C(Nc1ccc2c(c1)OCO2)c1cccs1,-1.92% (inactive)
21,O=c1[nH]nc(-c2ccc(F)cc2)cc1Cc1ccccn1,1.36% (inactive)
22,CCC(C)(C)NC(=O)C(c1ccc(OC)cc1)N(C(=O)CCC(=O)Nc1cc(C)on1)c1ccccc1OC (stereo not given),-10.6% (inactive)
23,O=[N+]([O-])c1ccccc1/C=C/CN1CCCCC1,-9.58% (inactive)
